# Hits are enriched below; roughly 1.5% of the tested compounds scored in any of these assays.
# NFkB transloc pot: enhances IL-1B driven NFkB nuclear translocation. HUVEC IL-1B NFkB p65 nuclear translocation imaging. activation, % at 2 µM. 0.3% of 94,000 active;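 active = activation above 40%, about the mean plus 3 SD, also judged a hit on visual image review; inconclusive = activation above 40% but not a hit on visual review; inactive = activation not above 40% and no visual hit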;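 note: percent activation is computed from the nuclear over cytoplasmic p65 intensity ratio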
# VCAM1 TNFa inh: reduces TNF alpha induced VCAM1 expression in HUVEC. inhibition, % at 2 µM. HUVEC TNFa-induced VCAM-1 immunofluorescence, high-content imaging. 0.48% of 95,000 active. AID 802;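 active = inhibition above the batch mean plus 3 SD, with images confirmed as a hit by eye, cut at about 37% in these data; inconclusive = inhibition above that limit but hit not confirmed in images; inactive = inhibition not above that limit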;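 note: 0% = TNF-stimulated DMSO wells and 100% = unstimulated control wells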
# TNFa cytotox: HUVEC cytotoxicity counter-screen, TNF alpha stimulated. HUVEC TNFalpha-stimulated, Hoechst cell count, imaging. cell count reduction, % at 2 µM. 0.17% of 93,000 active;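 active = cell count reduction exceeding the screen mean by over 5 SD, scaled to untreated wells per plate, cut at about 78% in these data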;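 note: cells counted after 24 h of TNF alpha exposure following the 1 h pretreatment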
# HUVEC tox IL1B: HUVEC cytotoxicity counter-screen, IL-1B stimulated | 0.41% of 94,000 active | cell count reduction, % at 2 µM | HUVEC cell count loss, Hoechst imaging;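 active = cell count reduction more than 3 SD above the screen-wide mean, cut at about 70% in these data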;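 note: normalized per plate to untreated control cells as the no-loss baseline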
# NFkB transloc inh: blocks IL-1B driven NFkB nuclear translocation in HUVEC cells; HUVEC IL-1B NFkB p65 nuclear translocation imaging; inhibition, % at 2 µM; 0.43% of 94,000 active; AID 796;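 active = inhibition above about 30% together with a positive call from visual inspection of the well image, limit read from the data; inconclusive = inhibition above a set limit but visual check negative; inactive = inhibition not above a set limit, visual check negative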;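 note: nuclear over cytoplasmic p65 intensity ratio measured by imaging; 0% = IL-1B stimulated DMSO wells and 100% = unstimulated DMSO wells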
# * hit, by the source's call; ? = inconclusive; · = no result given.
SMILES,NFkB transloc pot,VCAM1 TNFa inh,TNFa cytotox,HUVEC tox IL1B,NFkB transloc inh
CCCCOC1(c2ccccc2)NC(=S)NN=C1c1ccccc1 (configuration not stated),10,18,10,7,-10
S=c1[nH]nc(CSc2nc3ccccc3s2)n1C1CCCCC1,-12,-1,-4,14,12
Cc1cccc(N2CCN(S(=O)(=O)c3ccc4c(c3)CCN4C(=O)CCC(=O)O)CC2C)c1 (configuration not stated),11,-19,4,0,-11
Cc1cccc(C(=O)N/N=C/c2ccc(OC3CSC3)cc2)c1,·,5,-10,·,·
COc1ccc(CC(=O)N2CCN=C2SC)cc1,11,3,-31,-3,-12
COc1ccc(-n2c(C)cc(C(=O)Cn3c(NCCO)nc4ccccc43)c2C)cc1,41*,3,-5,4,-41
CCCc1cc(=O)[nH]c(NCc2ccc(Cl)cc2)n1,0,15,-6,90*,0
O=C(CSc1nc2ccccc2c(=O)[nH]1)Nc1ccc(S(=O)(=O)N2CCCC2)cc1,-31,12,-5,11,31*
O=C1NC(=Nc2ccccc2)S/C1=C\c1cccn1-c1ccccc1,-1,31,8,-9,1
CC(C)Sc1nc2c(c(=O)[nH]c(=O)n2C)n1C,1,1,19,29,-1
CCCOc1ccc(/C(O)=C2/C(=O)C(=O)N(CCN(C)C)C2c2ccncc2)cc1 (configuration not stated),29,19,-18,-36,-29
O=C(O)C1CSC(c2ccccc2)N1C(=O)c1ccco1 (configuration not stated),0,4,·,-5,0
CN(C)c1ccc(C(=O)c2ccc(N(C)C)c3ccccc23)cc1,-28,99*,84*,52,28
O=C(NC1CCN(Cc2ccccc2)CC1)C1CCCN(S(=O)(=O)c2cccc3nonc23)C1 (configuration not stated),-46,7,-16,-21,46*
O=C(O)Cc1ccc(C(=O)c2ccc(Cl)cc2)s1,1,-21,-7,7,-1
Cc1nnc2sc(-c3ccc(NC(=O)CSc4ccc(Cl)cc4)cc3)nn12,32,7,-9,29,-32
COC(=O)C1=C(C)OC(N)=C(C#N)C1c1cc(OC)c(OCC(N)=O)cc1Cl (configuration not stated),3,3,-39,-61,-3
Cc1ccc(S(=O)(=O)c2c(COC(=O)c3ccc(Cl)cc3)c(-c3ccccc3)nn2C)cc1,·,1,8,·,·
COc1ccccc1CC(=O)Nc1ccc(-c2noc(COc3ccc(Br)cc3)n2)cc1,50*,8,-13,-8,-50
CCOC(=O)CSc1cc(CS(=O)(=O)c2ccccc2)nc(-c2ccccc2)n1,11,-5,-35,83*,-11
COc1cc2c(cc1NC(=O)c1cccc([N+](=O)[O-])c1)oc1ccccc12,-9,14,-6,78*,9
CC(C)(C)Cc1nnc(NS(C)(=O)=O)s1,-5,8,-7,-19,5
COc1ccc(OC)c(C2C3=C(CCCC3=O)NC3=C2C(=O)CCC3)c1,2,-7,6,-9,-2
CC(C)C(=O)Nc1ccc(NC(=O)c2ccccc2Cl)nc1,-10,31,83*,-10,10
Cc1cc(C)n(-c2nc(-c3cccc(Cl)c3)cs2)n1,20,90*,86*,15,-20
SMILES,NFkB transloc pot,VCAM1 TNFa inh,TNFa cytotox,HUVEC tox IL1B,NFkB transloc inh
Cc1cc(C)nc(N2CCC(C(=O)Nc3nnc(C)s3)CC2)n1,-26,17,-30,-22,26
O=C(CCN1CCN(Cc2ccccc2)CC1)Nc1cccc(Cl)c1,8,-2,-14,5,-8
O=C(c1ccc2snnc2c1)N1CCSCC1,21,78*,84*,-15,-21
Cc1ccc2nc(NC(=O)C(NS(=O)(=O)c3cccc4nsnc34)C(C)C)sc2c1 (configuration not stated),13,11,-23,15,-13
CC(C)CCNC(=O)C(c1cccnc1)N(CCc1ccccc1)C(=O)Cn1nnc2ccccc21 (configuration not stated),-7,5,-1,13,7
Cc1cc(C)c(S(=O)(=O)N(CC(=O)N2CCOCC2)C2CCCCC2)c(C)c1,-7,21,-9,75*,7
N#Cc1cc2c(nc1SCC(=O)N1CCCCC1)CCCCC2,4,7,-18,-13,-4
CCOC(=O)c1sc(NC(=O)CSc2nc3c(cc2C#N)CCC3)c(C#N)c1C,1,86*,-61,12,-1
O=C1c2cccc3cccc(c23)C(=O)N1c1nccs1,1,32,51,-23,-1
CCCCn1c(SCc2c(C)noc2C)nc2cc(S(N)(=O)=O)ccc21,20,23,-8,-4,-20
COc1ccc(Oc2cc(C(F)(F)F)cnc2C(N)=O)cc1,-6,-9,-9,-9,5
C=CCn1c2ccccc2c2nnc(SCC(=O)NC(C(=O)OC)C(C)C)nc21 (configuration not stated),15,14,-14,89*,-16
CCOC(=O)CSc1nc2c(c(=O)n(C)c(=O)n2C)n1CCCc1ccccc1,7,1,-7,-95,-8
COC1(c2ccccc2)NC(=S)NN=C1c1ccccc1 (configuration not stated),4,?,100*,-17,-4
CCN(CCCNC(=O)CN1C(=O)COc2ccccc21)c1cccc(C)c1,2,-16,-14,-4,-2
Cc1cccc(/C=N/NC(=O)c2cc3c(s2)-c2ccccc2CC3)c1,-52,9,-12,-27,52*
Cc1cccc2c(SCC(=O)NCC3CCCO3)nc(-c3ccc(F)cc3)nc12 (configuration not stated),-2,4,-18,-1,2
CCC1CCCCN1C(=O)CSc1nnc(-c2cccs2)o1 (configuration not stated),-97,19,-6,86*,97*
CCn1c(SCC(=O)N2c3ccccc3CC2C)nnc1-c1ccco1 (configuration not stated),-45,15,0,-13,45*
CCOc1ccc(-c2nnc3n2N=C(c2ccc(OC)cc2)CS3)cc1,31,8,-24,-37,-31
COc1ccc(N2CCN(C(=O)C(C)(C)Oc3ccc(Cl)cc3)CC2)cc1,-16,-22,78*,36,16
CC1=C(C(=O)Nc2ccccn2)C(c2cccnc2)n2nnnc2N1 (configuration not stated),1,-3,-5,-15,-1
Cn1c(C(O)c2ccc3c(c2)OCO3)nc2ccccc21 (configuration not stated),-98,-6,-11,84*,98*
CCOc1ccc(C2=Nn3c(nnc3-c3ccccc3OC)SC2)cc1,-5,99*,70,10,5
Cc1c(C(=O)OC(C)C)[nH]c2c1C(=O)CCC2,-1,21,-7,-27,1
COc1ccc(Nc2nc(N)nc(COc3ccc(OC)cc3)n2)cc1,-33,3,9,-7,33*
Cn1c(=N)n(CC(O)c2cccc3ccccc23)c2ccccc21 (configuration not stated),-14,43,83*,-9,14
